About 79,000 compounds went through this panel and 15% of them were active in at least one assay; those are over-represented in the sample as a whole. Calls of active or inactive are those of the source. No stated cut-off is given here; in the data, active means growth inhibition above about 70%; inactive means the rest. Where a SMILES comes first, the peptide text is derived from it. The star is where a group is joined. Cbz = O=C(OCc1ccccc1)*
How the values were obtained:
[1] = NCI Yeast Anticancer Drug Screen. Data for the rad50 strain (AID 155);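 further: 0% = growth of vehicle-only cultures of the same strain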; conditions: S. cerevisiae rad50 strain growth inhibition; at 50.0 µM; stronger effect = higher value
Outline: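 Growth of the mutant yeast was measured after compound exposure and referenced to vehicle-treated cultures.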

[2] = NCI Yeast Anticancer Drug Screen. Data for the mec2-1 strain (AID 157); conditions: S. cerevisiae mec2-1 strain, at 50.0 µM, stronger effect = higher value
Outline: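 Using mec2-1 yeast: add compound, measure growth, express inhibition versus vehicle-treated cultures.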

[3] = NCI Yeast Anticancer Drug Screen. Data for the sgs1 mgt1 strain (AID 161);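 further: 0% = growth of cultures given vehicle only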; conditions: S. cerevisiae sgs1 mgt1 strain, at 50.0 µM, stronger effect = higher value
Outline: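 This yeast growth screen uses a strain with defined DNA-repair lesions; compound-treated growth is compared with vehicle-treated growth.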

[4] = NCI Yeast Anticancer Drug Screen. Data for the cln2 rad14 strain (AID 165);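 further: 0% = growth equal to vehicle treated cultures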; conditions: S. cerevisiae cln2 rad14 strain, at 50.0 µM, stronger effect = higher value
Outline: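 Yeast strain cln2 rad14, bearing defects in cell cycle control and DNA repair, serves as the test system; values reflect growth inhibition compared with vehicle.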

[5] = NCI Yeast Anticancer Drug Screen. Data for the bub3 strain (AID 167); conditions: S. cerevisiae bub3 mutant strain, at 50.0 µM, stronger effect = higher value
Outline: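 Whole-cell yeast assay. The mutant strain was incubated with compounds, and growth inhibition was determined by comparison with vehicle-treated cells.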

[6] = NCI Yeast Anticancer Drug Screen. Data for the mlh1 rad18 strain (AID 175); conditions: S. cerevisiae mlh1 rad18 strain growth inhibition; at 50.0 µM; stronger effect = higher value
Outline: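 Steps: expose repair-defective yeast to compound; measure growth; express inhibition against vehicle-treated controls.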

Measured: growth inhibition

Cc1cc(=O)n(Cc2ccco2)c(=S)[nH]1
inactive: [1] 25.1% | [2] -25.4% | [3] 14.6% | [4] 0.75% | [5] -0.9% | [6] -9%

COc1ccc(CN2CCCN(Cc3ccc(OC)cc3OC)C2c2ccccc2)c(OC)c1
inactive: [1] 19.6% | [2] 6.9% | [3] 8.05% | [4] 17.9% | [5] -4.6% | [6] 14.8%

O=C(O)/C=C/C(O)C1CCCCC1 (configuration not stated)
inactive: [1] -31.1% | [2] -8.35% | [3] -0.95% | [4] -23.1% | [5] 1.05% | [6] -4.65%

Cc1c(-c2ccccc2)n[nH]c1-c1[nH]nc(-c2ccccc2)c1C
inactive: [1] -9.7% | [2] -16.9% | [3] -24.2% | [4] -15% | [5] -41.1% | [6] -19.1%

CCOC(=O)CS(=O)(=O)CS(=O)(=O)CC(=O)OCC
inactive: [1] 10% | [2] 8.35% | [3] 7.85% | [4] 5.55% | [5] 9.95% | [6] 7.25%

CCCCCC(=O)OC
inactive: [1] 4.75% | [2] -8.15% | [3] -28.4% | [4] -17.1% | [5] -11.2% | [6] 10.8%

NC(=O)NNCc1ccccc1
inactive: [1] -9.35% | [2] -0.3% | [3] -27.2% | [4] -17.4% | [5] -5.6% | [6] -53.8%

CC1(C)COC(CCl)OC1
inactive: [1] 27.1% | [2] 17.9% | [3] 11.3% | [4] -16.5% | [5] 1.95% | [6] 30.9%

O=[N+]([O-])c1cccc(C=NC23CC4CC(CC(C4)C2)C3)c1
inactive: [1] -2.15% | [2] 7.45% | [3] -29.6% | [4] 28.7% | [5] 30.1% | [6] -4.15%

CCCc1c(OC(=O)c2ccc([N+](=O)[O-])cc2)cccc1OC(=O)c1ccc([N+](=O)[O-])cc1
inactive: [1] 20.1% | [2] 1.1% | [3] 12.8% | [4] 18.1% | [5] -3.95% | [6] 7.55%

O=C1OCC=C1COC1OC(CO)C(O)C(O)C1O (configuration not stated)
inactive: [1] -6.35% | [2] 3.55% | [3] -12.8% | [4] 5.05% | [5] -11.9% | [6] -41.7%

CONCc1ccc(C(=O)NC(C)C)cc1
inactive: [1] -10.6% | [2] -6.75% | [3] -5.95% | [4] -3.65% | [5] -0.3% | [6] -11.8%

COc1cccc(C2CC(C)(O)Oc3cc4c(cc32)OCO4)c1O (configuration not stated)
inactive: [1] 9.15% | [2] -8.25% | [3] -9.45% | [4] 12.1% | [5] 23.3% | [6] 6.65%

CCCCOC(=O)c1cc(/C=C\c2ccccc2)on1
inactive: [1] -12.9% | [2] -2.45% | [3] 3.1% | [4] -69.6% | [5] 30.6% | [6] 9.25%

COC(=O)c1cc(-c2ccccc2)c2c(=O)n(-c3ccccc3)[nH]c2n1
inactive: [1] 13.7% | [2] 7.35% | [3] 20.5% | [4] -10.3% | [5] -4.55% | [6] 4.85%

CC(=O)CC(=O)NC(C)(C)C
inactive: [1] 16.6% | [2] -33% | [3] -16.4% | [4] -13.2% | [5] 2.85% | [6] 7.7%

OCC(CO)=C1c2ccccc2-c2ccccc21
inactive: [1] 11% | [2] -6.2% | [3] -8.15% | [4] -28.8% | [5] -1.5% | [6] 5.55%

Nc1nc(SCC(=O)O)nc2nc[nH]c12
inactive: [1] -0.15% | [2] 3.15% | [3] -13.3% | [4] -32% | [5] -7.5% | [6] 4.95%

N#CCC(=O)NCCc1ccccn1
inactive: [1] -6.75% | [2] -3.7% | [3] -13.8% | [4] -44.6% | [5] 10.2% | [6] -9.05%

C=CC[N+](CC)(CC)CC
inactive: [1] 12.3% | [2] -0.45% | [3] 2.35% | [4] 12.3% | [5] 19.4% | [6] 13.3%

CC(=O)NNc1ccc(C(=O)O)cc1
inactive: [1] 13.2% | [2] 1% | [3] 1.85% | [4] -13.4% | [5] -2.7% | [6] -2.4%

C=C(C)C(O)CC (configuration not stated)
inactive: [1] 24.6% | [2] -30.7% | [3] 15.3% | [4] 4.3% | [5] 10.9% | [6] 20.4%

N#C/C=C/c1cccc(Cl)c1
inactive: [1] 39.1% | [2] 7.9% | [3] 1.9% | [4] 14.3% | [5] 14.3% | [6] 16.9%

Cc1ccc(-c2cc(-c3cc(-c4ccc(C)cc4)nc(N)n3)nc(N)n2)cc1
inactive: [1] 3.7% | [2] -13.4% | [3] -20.1% | [4] -13.2% | [5] -25.1% | [6] -13%

CCN1C2=NCCN2C(=O)c2ccccc21
inactive: [1] -0.8% | [2] -11.2% | [3] 15.9% | [4] 15.1% | [5] 8.25% | [6] 13.4%

CCCCCCCCCCCCCCCSc1ccc2ccccc2c1
inactive: [1] -17% | [2] 1.35% | [3] -5.2% | [4] -25.2% | [5] -13.8% | [6] -13.5%

CC1(C)N=C(N)N=C(N)N1c1cccc(CSc2ccccc2)c1
inactive: [1] -14.2% | [2] -11.8% | [3] -20.8% | [4] 7.2% | [5] -18.1% | [6] -19.6%

CCCCn1c2nc(=O)n(C)c(=O)c-2cc2ccccc21
inactive: [1] 29% | [2] 16.7% | [3] 22.6% | [4] -25.4% | [5] 17.8% | [6] 34.7%

COC(=O)C(NC(=O)C(C)NC(=O)C1CCCN1C(=O)CNC(=O)C(CO)NC(=O)C(NC(=O)OCc1ccccc1)C(C)O)C(C)O (configuration not stated) (Cbz-TSGPAT-OMe; configuration not given here)
inactive: [1] 3.3% | [2] -5.9% | [3] -4.7% | [4] -10.2% | [5] -7.8% | [6] 10.6%

Cc1ccc(N)c(C(=O)Nc2ccc(Br)cc2)c1
inactive: [1] -19.6% | [2] -18.6% | [3] -10.1% | [4] -8.85% | [5] -17.6% | [6] -16.6%

CCCCCCC(c1c(O)cc(C)[nH]c1=O)c1c(O)cc(C)[nH]c1=O
inactive: [1] -6.55% | [2] -8.5% | [3] 9.55% | [4] -8.4% | [5] -12.8% | [6] -11.9%

CN(C(=O)C12C3C4C1C1C2C3C41C#N)C(C)(C)C (configuration not stated)
inactive: [1] 20.6% | [2] 6.15% | [3] 2.5% | [4] 11.2% | [5] 20.5% | [6] 19.6%

CC1(C=O)C(=O)CCC2(C)C3CC(=O)OC3CCC12 (configuration not stated)
inactive: [1] -35% | [2] -10.1% | [3] -10.8% | [4] -20.3% | [5] -17.7% | [6] -27.1%

O=C(CC(C(=O)c1ccc(F)cc1)c1ccsc1)c1cccs1 (configuration not stated)
inactive: [1] 13.8% | [2] 2.3% | [3] 26.8% | [4] 16.5% | [5] 8.5% | [6] 3%

O=C(c1nc2ccccc2[nH]c1=O)C(O)c1ccccc1 (configuration not stated)
inactive: [1] 6.9% | [2] -23.6% | [3] -3.1% | [4] 17.4% | [5] -12.8% | [6] -2.2%

CC1(Br)S(=O)(=O)OCCOS1(=O)=O
inactive: [1] -23% | [2] -15.9% | [3] -12.3% | [4] 6.1% | [5] -24.2% | [6] -42.5%

C=C(C)C(=O)N1c2ccc(OC)cc2CC1C(=O)OCC (configuration not stated)
inactive: [1] -1.6% | [2] 16.6% | [3] 7.05% | [4] 12.8% | [5] 15.8% | [6] 4.55%
